From PubChem BioAssay
HSF1 inhib – HSF1 inhibitors in luciferase reporter cells, primary screen, cell-based, NIH3T3, luminescence | NIH3T3-HGL HSE-luciferase, MG132-induced, luminescence 8 h; active compounds read low | 300,000 compounds, 0.77% hits | activity change, negative = inhibition, % at 7.5 µM (by protocol) | AID 2098, 2009;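 active = more than half of replicate wells show activity change below -50%, luminescence cut by over half; inconclusive = some wells, but at most half, below -50%; inactive = no replicate well below -50%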;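 note: luciferase reports HSF-1 transcriptional activity via heat shock element; 0% = median of DMSO wells and -100% = zero luminescence signal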
HSF-1 act – HSF-1 activators, primary screen, NIH3T3-HGL cells, MG132 stress, luminescence, single point. NIH3T3-HGL HSF-1 luciferase reporter, 8 h; 100% = twice DMSO control signal. activation, % at 9 µM. 300,000 compounds, 1.7% hits;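 active = mean replicate activation of at least 50% with a set share of replicates each reaching 50%; inconclusive = only one of those two conditions met; inactive = mean below 50% and too few replicates reaching it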;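 note: 0% = median of the neutral control wells and 100% = twice that signal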
AHR act – AHR activators, primary screen, cell-based, luminescence, luciferase reporter, human; AID 2796, 2010; 320,000 compounds, 2.5% hits; AHR-responsive luciferase reporter cells; activation, % at 5 µM; Aryl hydrocarbon receptor (Homo sapiens), P35869; in the data active = activation above about 47%;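 note: 0% = vehicle wells and 100% = reference agonist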
GAA850 FXN act – FXN promoter activators, primary screen, cell-based, luciferase luminescence, HEK293 lucGAA850. HEK293 lucGAA850 FXN promoter luciferase reporter, 24 h; percent of 10 µM SAHA response. activation, % at 6 µM. 360,000 compounds, 0.56% hits. AID 540364, 2011;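 active = activation above the average of all compounds screened plus 3 SD, cutoff fixed separately per campaign, cut at about 7.5% in these data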;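 note: 0% = DMSO wells and 100% = 10 µM SAHA wells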
Active calls of the source: *. Rows were chosen to be rich in hits. Some 4.6% of all compounds tested hit in one or more screens of this group.

COc1cc2c(cc1NC(=O)CSc1cccc[n+]1[O-])oc1ccccc12 was read as HSF1 inhib -7, HSF-1 act -1, AHR act 80* and GAA850 FXN act 1.
Screening CCn1ncc(/C=N/NC(=O)c2cc(Cl)ccc2OC)c1C returned HSF1 inhib -5, HSF-1 act -10, AHR act 76* and GAA850 FXN act 2.
Screening CCOC(=O)c1sc(=NC(=O)c2ccc(Cl)s2)n(C)c1C returned HSF1 inhib -37, HSF-1 act -40, AHR act 21 and GAA850 FXN act 5.
COc1cccc(-c2cc(C(=O)NCc3ccco3)no2)c1 was read as HSF1 inhib 28, HSF-1 act 61*, AHR act -6 and GAA850 FXN act 3.
Screening Cc1ccc(C)c(-c2csc(-c3cccnc3)n2)c1 returned HSF1 inhib -3, HSF-1 act 27, AHR act -1 and GAA850 FXN act 0.
O=C(Nc1nnc(SCc2ccc(F)cc2)s1)c1ccccn1 was read as HSF1 inhib 164, HSF-1 act 223* and GAA850 FXN act 4.
CCN(CC)S(=O)(=O)c1ccc(C)c(NC(=S)N2CCN(Cc3ccc4c(c3)OCO4)CC2)c1 was read as HSF1 inhib 4, HSF-1 act -1, AHR act 0 and GAA850 FXN act -1.
`Fc1ccccc1CN1CCCC(NC2CCC2)C1` (centres undefined) gave HSF1 inhib -4, HSF-1 act 12, AHR act 4 and GAA850 FXN act 0.
For CCCn1c(=N)n(CC(=O)c2ccc([N+](=O)[O-])cc2)c2ccccc21 the results were HSF1 inhib 8, HSF-1 act 14, AHR act 11 and GAA850 FXN act -1.
For Cn1nc([N+](=O)[O-])c(C(C#N)c2nc3ccccc3n2C)c(Cl)c1=O (centres undefined) the results were HSF1 inhib 40, HSF-1 act 61*, AHR act 74* and GAA850 FXN act -2.
Screening COc1ccc(/C=C/C(=O)c2cc(F)ccc2OC(=O)c2ccccc2)cc1OC returned HSF1 inhib -11, HSF-1 act -11, AHR act 9 and GAA850 FXN act 4.
Cc1cccc(NC(=O)c2ccccc2-c2ccccc2)c1 was read as HSF1 inhib 4, HSF-1 act 4, AHR act -1 and GAA850 FXN act 2.
For COc1cc2ccccc2cc1C(=O)Nc1ccc(Cc2ccncc2)cc1 the results were HSF1 inhib -1, HSF-1 act 9, AHR act 46 and GAA850 FXN act -2.
OCCCNc1nc(-c2ccccc2)nc2c1oc1ccccc12 was read as HSF1 inhib -2, HSF-1 act 10, AHR act 50* and GAA850 FXN act 0.
Screening O=C(NCc1ccccc1)c1c[nH]c2cc3c(cc2c1=O)OCCO3 returned HSF1 inhib -5, HSF-1 act 12, AHR act 77* and GAA850 FXN act 3.
For CCOc1ccc(S(=O)(=O)Nc2cc(SCC(=O)O)c(O)c3ccccc23)cc1 the results were HSF1 inhib 3, HSF-1 act -7 and GAA850 FXN act 2.
Screening Cc1ccc2nc(N/C(=N/S(=O)(=O)c3ccc(F)cc3F)c3ccccc3)sc2c1 returned HSF1 inhib -8, HSF-1 act 3, AHR act -2 and GAA850 FXN act 1.
`O=c1[nH]c2ccccc2cc1CN(Cc1cccnc1)S(=O)(=O)c1ccc([N+](=O)[O-])cc1` gave HSF1 inhib 28, HSF-1 act 63*, AHR act 1 and GAA850 FXN act 2.
`COc1cccc(Nc2nc(-c3ccc4c(c3)OCCO4)cs2)c1` gave HSF1 inhib -2, HSF-1 act -17, AHR act 72* and GAA850 FXN act -2.
For CC(NC(=O)CSc1nc2ccccc2n1C)c1ccccc1 (centres undefined) the results were HSF1 inhib 6, HSF-1 act 1, AHR act 1 and GAA850 FXN act 2.
Screening COc1cc(Cl)c(CC(=O)c2c[nH]c3ccccc23)cc1OC returned HSF1 inhib 13, HSF-1 act 62*, AHR act 2 and GAA850 FXN act -1.
COc1nc(-c2ccccc2)cc(-c2ccc(OC)c(OC)c2)n1 was read as AHR act 17 and GAA850 FXN act 1.
For CC(=O)c1c(C)[nH]c(C(=O)Nc2ccccc2Cl)c1C the results were HSF1 inhib 9, HSF-1 act 19, AHR act 59* and GAA850 FXN act 5.
CCCCNC(=O)Nc1ccc(C2SCCS2)cc1 was read as HSF1 inhib 47, HSF-1 act 69*, AHR act 9 and GAA850 FXN act 2.
Screening O=C(c1cccc(N2CCCC2=O)c1)N1CCN(c2ccccc2)CC1 returned HSF1 inhib 5, HSF-1 act 17, AHR act 0 and GAA850 FXN act 0.
For COc1cc(C(=O)NC(C)c2cnn(-c3ccccc3C)c2C)cc(OC)c1OC (centres undefined) the results were HSF1 inhib 4, HSF-1 act 12, AHR act 5 and GAA850 FXN act 0.
Screening COc1cc2nc3occc3c(OC)c2cc1OC returned HSF1 inhib 8, HSF-1 act -2, AHR act -10 and GAA850 FXN act 2.
`Nc1c(Cl)cc(C2=NCCn3c2c2ccc([N+](=O)[O-])cc2[n+]3[O-])cc1Cl` gave HSF1 inhib 6, HSF-1 act 0, AHR act 73* and GAA850 FXN act 0.
`N/C(=N\OC(=O)c1cccc([N+](=O)[O-])c1)c1ccccn1` gave HSF1 inhib 19, HSF-1 act 38, AHR act 68* and GAA850 FXN act 2.
Cc1cc(NCCCN2CCOCC2)n2c(nc3ccccc32)c1C#N was read as HSF1 inhib -7, HSF-1 act 5, AHR act 73* and GAA850 FXN act 0.
For CC(=O)c1cccc(N(CC(=O)Nc2ccccc2F)S(C)(=O)=O)c1 the results were HSF1 inhib 2, HSF-1 act 13, AHR act 2 and GAA850 FXN act 2.
O=C(Cc1cccs1)NCCSc1c(-c2ccc(Cl)cc2)[nH]c2ccccc12 was read as HSF1 inhib 22, HSF-1 act 27, AHR act 51* and GAA850 FXN act 0.
`Cc1ccc(OCCCn2c(CO)nc3ccccc32)cc1` gave HSF1 inhib 4, HSF-1 act -15, AHR act -1 and GAA850 FXN act 4.
Screening O=C(NC1CCCN(Cc2ccc(Cl)cc2)C1)c1cnc2ccccn2c1=O (centres undefined) returned HSF1 inhib 4, HSF-1 act 5, AHR act 0 and GAA850 FXN act 0.
Screening O=C(Nc1ccccc1)N1CCCN(c2ccc(C(F)(F)F)cc2[N+](=O)[O-])CC1 returned HSF1 inhib 39, HSF-1 act 54*, AHR act 13 and GAA850 FXN act 0.
For Cc1nn(C)cc1S(=O)(=O)Nc1ccc2c(c1)OCCO2 the results were HSF1 inhib -63*, HSF-1 act -69, AHR act 2 and GAA850 FXN act -8.
For CC1COc2ccccc2N1C(=O)c1ccc(Cl)cc1 (centres undefined) the results were HSF1 inhib -5, HSF-1 act 6, AHR act 12 and GAA850 FXN act 0.
